The values that follow come from the supplement of paper PMC6555819.

What all share (test): PBM binding z-score (relative to random genomic background probes); higher = stronger binding; sequences stand for … in GC…GCGATTGACAGCGTAGAATGAAGG
Experiment [1] deals with FXR:RXRa (NR concentration 270 nM, RXRa partner concentration 90 nM). The essentials:
(§1)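 Binding z-scores take random background probes as their reference. They come from custom Agilent 4×180K protein-binding microarrays incubated 1 h with ligand-free nuclear receptor dimers, with antibodies against each partner (one per run) detecting binding. Scanned fluorescence was regression-normalized.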

Experiment [2] relates to LXRa:RXRa (NR concentration 270 nM, RXRa partner concentration 90 nM). The gist of the method:
as §1

In experiment [3] the test system is LXRa homodimer (NR concentration 270 nM). The essentials:
as §1

Experiment [4] deals with LXRb:RXRa (NR concentration 270 nM, RXRa partner concentration 90 nM). The gist of the method: as §1
Experiment [5] relates to LXRb homodimer (NR concentration 270 nM). The gist of the method:
as §1

Experiment [6] has as its system PPARa:RXRa (NR concentration 270 nM, RXRa partner concentration 90 nM). The gist of the method:
as §1

Experiment [7] deals with PPARg:RXRa (NR concentration 180 nM, RXRa partner concentration 90 nM). The essentials: as §1
In experiment [8] the test system is PPARg:RXRa 270nM:90nM, anti-RXR (NR concentration 270 nM, RXRa partner concentration 90 nM). The gist of the method:
as §1

Experiment [9] concerns PPARg:RXRa 30nM:10nM, anti-RXR (NR concentration 30 nM, RXRa partner concentration 10 nM). The gist of the method: as §1
Experiment [10] concerns PPARg:RXRa 90nM:30nM, anti-RXR (NR concentration 90 nM, RXRa partner concentration 30 nM). The gist of the method:
as §1

Experiment [11] deals with PPARg:RXRa DBDmut IVT, anti-RXR (DBD mutation: RXRa K156A/R161A, NR concentration 270 nM, RXRa partner concentration 90 nM). The gist of the method:
as §1

The test system of experiment [12] is PPARg:RXRa IVT, anti-PPARg (NR concentration 270 nM, RXRa partner concentration 90 nM). The essentials:
as §1

The subject of experiment [13] is PPARg DBDmut:RXRa IVT, anti-PPARg (DBD mutation: PPARg1 K132A/R137A, NR concentration 270 nM, RXRa partner concentration 90 nM). The gist of the method:
as §1

For experiment [14], the system named is PPARg DBDmut IVT, anti-PPARg (DBD mutation: PPARg1 K132A/R137A, NR concentration 270 nM). The essentials:
as §1

Experiment [15] has as its system PPARg homodimer (NR concentration 180 nM). The essentials:
as §1

Experiment [16] deals with PXR:RXRa (NR concentration 270 nM, RXRa partner concentration 90 nM). The essentials:
as §1

The test system of experiment [17] is PXR homodimer (NR concentration 270 nM). The essentials: as §1
Experiment [18] has as its system RARa:RXR (NR concentration 270 nM, RXRa partner concentration 90 nM). The essentials:
as §1

For experiment [19], the system named is RARa homodimer (NR concentration 270 nM). The gist of the method:
as §1

The subject of experiment [20] is RARb:RXRa (NR concentration 270 nM, RXRa partner concentration 90 nM). The gist of the method:
as §1

On to AGAACGAGGGCACGCTGAGTTGATATCAGAGTAG, for which the PBM binding z-score in experiment [1] is 0.635; in experiment [2] it was 0.337; in experiment [3], -0.489; in experiment [4], -0.0642; in [5] it was -0.77; in experiment [6], 2.02. The PBM binding z-score in experiment [7] was 2.14; in experiment [8], 1.79; in experiment [9] it was 0.489; in [10] it was 1.22; in [11], 4.16; in experiment [12], 3.89. The PBM binding z-score in [13] is 0.683; in [14], -0.135; in [15] it was 0.168; in [16], 1.44; in experiment [17], 0.106; in experiment [18], 0.865. Moreover, the figures for the PBM binding z-score in experiment [19] and in [20] were -0.122 and 2.5, respectively.
Take TTACCAAGGTGAAAGGTCGATGATGCACGCCTTG: the PBM binding z-score is 3.03 in experiment [1]; 2.42 in experiment [2]; -0.187 in [3]; 2.14 in experiment [4]; -0.613 in experiment [5]; 4.95 in experiment [6]. In addition, the PBM binding z-score in experiment [7] turned out to be 8.4; in experiment [8], 7.54; in experiment [9] it was 6.44; in experiment [10] it was 7.87; in experiment [11], 2.4; in experiment [12], 4.78. Moreover, the PBM binding z-score was 0.899 in experiment [13]; 1.64 in [14]; 2.36 in [15]; 3.08 in experiment [16]; -0.143 in experiment [17]; 4.99 in experiment [18]. In addition, the PBM binding z-score in experiment [19] was found to be 0.188; in [20] it was 2.98.
Regarding CAAACTAGGTTACGAAAGGTCAAAGTCGAATGAC, the PBM binding z-score in experiment [1] amounted to 5.93; in experiment [2] it was 8.59; in experiment [3] it was 8.28; in [4], 7.69; in [5], 2.88; in experiment [6], 6.1. Besides, the PBM binding z-score in experiment [7] was found to be 8.03; in experiment [8] it was 7.02; in [9], 4.81; in experiment [10] it was 6.47; in experiment [11], 7.07; in [12] it was 7.68. For the same sequence, the PBM binding z-score worked out at 2.53 in [13]; 2.93 in [14]; 4.81 in experiment [15]; 6.22 in experiment [16]; 1.73 in [17]; 6.69 in [18]. The PBM binding z-score in [19] amounted to 3.24; in [20], 4.82.
GCAGACAGGCGAAACGCAGGTAACTCAGGGTGGC: the PBM binding z-score was -0.64 in experiment [1]; -0.615 in [2]; -0.761 in experiment [3]; -1 in [4]; -1.38 in experiment [5]; -0.682 in [6]. In addition, the PBM binding z-score in experiment [7] is 0.297; in experiment [8], -0.871; in experiment [9] it was -0.326; in experiment [10], -0.791; in experiment [11] it was -0.782; in experiment [12], -0.814. The PBM binding z-score in experiment [13] was -1.19; in experiment [14] it was -1.5; in [15], -0.436; in experiment [16] it was -0.82; in [17] it was -0.795; in experiment [18], -0.316. For the same sequence, the PBM binding z-score was -1.37 in [19] and -0.55 in [20].
TCTACTAGTTGAAGGGCAACCGACGAGTCCGTTT: the PBM binding z-score was 0.338 in experiment [1]; 0.156 in experiment [2]; -0.296 in [3]; 0.212 in experiment [4]; -0.37 in [5]; 0.726 in experiment [6]. Besides, the PBM binding z-score in [7] came to 0.214; in [8] it was 1.58; in experiment [9] it was 3.03; in experiment [10] it was 2.48; in [11] it was 1.69; in experiment [12], 0.294. The PBM binding z-score in experiment [13] is 0.093; in experiment [14], -0.701; in [15] it was 0.312; in experiment [16], 0.458; in experiment [17], 0.108; in [18], 0.275. Moreover, the PBM binding z-score is -0.569 in experiment [19] and 1.27 in experiment [20].
As for ATCGAAAGGTCGTGAGCTGAGTATACAGAAAGGC, the PBM binding z-score in experiment [1] came to 4.79; in experiment [2], 3.91; in experiment [3] it was 0.0249; in [4], 3.03; in experiment [5] it was 0.117; in experiment [6] it was 4.86. In addition, the PBM binding z-score in [7] was 3.35; in experiment [8], 4; in experiment [9], 1.23; in experiment [10], 2.6; in experiment [11], -0.173; in [12], 1.49. Also, the PBM binding z-score in experiment [13] was determined as 0.42; in [14], 0.76; in experiment [15], 1.16; in experiment [16], 2.75; in [17], 0.0585; in experiment [18], 3.56. Moreover, the values for the PBM binding z-score in experiment [19] and in [20] were -0.0844 and 3.76, respectively.
As for AGAACGAGGGCACGCTGAGTTGACAGCAGAGTAG, the PBM binding z-score in experiment [1] was 0.953; in experiment [2], 0.796; in experiment [3], -0.526; in experiment [4] it was 0.312; in experiment [5], -1.2; in [6], 2.46. Also, the PBM binding z-score in [7] turned out to be 2.25; in [8], 1.73; in [9] it was 0.191; in experiment [10], 0.731; in experiment [11], 3.94; in experiment [12], 3.77. For the same sequence, the PBM binding z-score in experiment [13] was 1.38; in experiment [14], 0.377; in experiment [15], 0.462; in experiment [16], 1.46; in experiment [17], -0.0837; in experiment [18], 1.24. Further, the figures for the PBM binding z-score in experiment [19] and in [20] were -0.654 and 2.57, respectively.
